Seven compounds from PubChem BioAssay (Tox21) can be followed below.

Molecules are shown by their SMILES. Where “and” joins values, the source holds several entries; their conditions need not be identical. Identical values can stand only once. Records with an inconclusive call do not appear. The source holds several records for some structures; these can differ, active in one and inactive in another. Calls of active or inactive are those of the source. Unless noted, calls follow the shape of the dose curve; as a rule, active = well fitted curve in the direction sought with a large enough effect in the repeat runs; inconclusive = weak or mixed curves; inactive = no such curve, though single readings can be large; an effect the other way counts as inactive or inconclusive.

Assay [1] is described as follows: qHTS assay to test for compound auto fluorescence at 535 nm (green) in HEK293 cells (AID 720680). On the technique in general: Quantitative high-throughput screening tests each substance at several concentrations.
The nature of assay [2]: qHTS assay to test for compound auto fluorescence at 460 nm (blue) in HEK293 cell free culture (AID 720681). The method, boiled down: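 Test compounds were pinned into cell-free culture medium (DMEM with 10% FBS) and fluorescence was read directly at Ex/Em 405/460 nm. Signals were expressed as fluorescence equivalents of triamterene, with DMSO vehicle as control.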
The nature of assay [3]: qHTS assay to test for compound auto fluorescence at 535 nm (green) in HEK293 cell free culture (AID 720682). In short, it runs like this: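 Green-label autofluorescence (485 nm excitation, 535 nm emission) measured on compound added to cell-free culture medium (DMEM, 10% FBS). Output is expressed relative to fluorescein.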
The nature of assay [4]: qHTS assay to test for compound auto fluorescence at 590 nm (red) in HEK293 cell free culture (AID 720683). In short, it runs like this: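 Tox21 10K library compounds were pinned into cell-free DMEM with 10% FBS and fluorescence was read at excitation 540 nm. Activity is expressed as Rose Bengal sodium equivalency.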
The nature of assay [5]: qHTS assay to test for compound auto fluorescence at 590 nm (red) in HepG2 cell free culture (AID 720684). In short, it runs like this: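 Red fluorescence (540 nm excitation, 590 nm emission) was measured after compound transfer into cell-free MEM supplemented with 10% FBS. Values are equivalencies against Rose Bengal sodium.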
Assay [6] is described as follows: qHTS assay to test for compound auto fluorescence at 460 nm (blue) in HepG2 cell free culture (AID 720685). In short, it runs like this: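 Compound (23 nL) or DMSO pinned into cell-free MEM with 10% FBS; blue fluorescence read at 405/460 nm excitation/emission, expressed as auto-fluorescence equivalency to triamterene.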
Assay [7] in a line: qHTS assay to test for compound auto fluorescence at 535 nm (green) in HepG2 cell free culture (AID 720686).
A short description of assay [8]: qHTS assay to test for compound auto fluorescence at 460 nm (blue) in HepG2 cells (AID 720687). In short, it runs like this:
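Cells (2,000/well in MEM with 10% FBS) attached overnight at 37 C, then were exposed to compound or DMSO for 1 hr at 37 C, 5% CO2. Fluorescence read at Ex/Em 405/460 nm, expressed as triamterene-equivalent signal.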

For assay [9], the target named is Glucocorticoid receptor (Homo sapiens) (UniProt P04150). Description: qHTS assay to identify small molecule agonists of the glucocorticoid receptor (GR) signaling pathway (AID 720691; active = well fitted activation curve with a large enough effect in the signal ratio in the repeat runs, not every such curve was filed as active; the % refers to the signal ratio). The method, boiled down:
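GR-bla HeLa cells (beta-lactamase reporter under glucocorticoid response element) were plated 4 h at 37 C/5% CO2, given compounds in DMSO, and incubated 18 h at 37 C. LiveBLAzer B/G FRET substrate was added for 2 h at room temperature, then fluorescence intensity read.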

For assay [10] the target is unchanged. Description: qHTS assay to identify small molecule antagonists of the glucocorticoid receptor (GR) signaling pathway (AID 720692; active = well fitted inhibition curve with a large enough effect in the signal ratio in the repeat runs, not every such curve was filed as active; the % refers to the signal ratio). The method, boiled down: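 GR-bla HeLa cells (beta-lactamase reporter under glucocorticoid response element) were pre-plated 4 h at 37 C, treated with compounds plus 5 nM dexamethasone (final) for 18 h, then read by LiveBLAzer B/G FRET fluorescence after 2 h.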

A short description of assay [11]: qHTS assay to identify small molecule antagonists of the glucocorticoid receptor (GR) signaling pathway - cell viability counter screen (AID 720693). Also: nearly all actives have a fitted effect of over 55% in size.
A short description of assay [12]: qHTS assay for identifying genotoxic compounds that show differential cytotoxicity against isogenic chicken DT40 cell lines with known DNA damage response pathways - wild type cell line (AID 743012). Also: nearly all actives have a fitted effect of over 60% in size. Also: potency is read from the fitted curve at half-maximal effect. In short, it runs like this: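 Parental DNA repair-proficient DT40 cells, 300 per well, were pre-incubated ~0.5 h at 37 C/5% CO2, pin-dosed with compounds in DMSO, then incubated 40 h. Viability was read as CellTiter-Glo luminescence after 30 min at room temperature.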

A short description of assay [13]: qHTS assay for identifying genotoxic compounds that show differential cytotoxicity against isogenic chicken DT40 cell lines with known DNA damage response pathways - Rev3 mutant cell line (AID 743014). Also: nearly all actives have a fitted effect of over 55% in size. Also: potency is read from the fitted curve at half-maximal effect.
Assay [14] in a line: qHTS assay to identify small molecule antagonists of the androgen receptor (AR) signaling pathway - cell viability counter screen (AID 743033; also: nearly all actives have a fitted effect of over 45% in size).
A short description of assay [15]: qHTS assay to identify small molecule antagonists of the androgen receptor (AR) signaling pathway using the MDA cell line - cell viability counter screen (AID 743041; also: nearly all actives have a fitted effect of over 45% in size). The method, boiled down: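 MDA-kb2 AR-luc human breast carcinoma cells (MMTV-luciferase, AR/GR responsive) were treated with compounds plus R1881 agonist for 16 h at 37 °C. Viability was read as CellTiter-Fluor fluorescence in the same wells as the reporter assay.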

Assay [16] is described as follows: qHTS assay for identifying genotoxic compounds that show differential cytotoxicity against isogenic chicken DT40 cell lines with known DNA damage response pathways - Rad54/Ku70 mutant cell line (AID 743015). Also: nearly all actives have a fitted effect of over 60% in size. Also: potency is read from the fitted curve at half-maximal effect.
The target in assay [17] is Androgen receptor (Homo sapiens) (UniProt P10275). In words: qHTS assay to identify small molecule antagonists of the androgen receptor (AR) signaling pathway (AID 743035; active = well fitted inhibition curve with a large enough effect in the signal ratio in the repeat runs, not every such curve was filed as active; the % refers to the signal ratio). In short, it runs like this:
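HEK293 cells stably carrying a UAS-driven beta-lactamase reporter (AR-UAS-bla GripTite) were plated for 4 h at 37C, then given compound and the agonist R1881 and incubated 16 h. Reporter activity was read by LiveBLAzer B/G FRET fluorescence after 2 h at room temperature.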

The target is the same in assay [18]. Description: qHTS assay to identify small molecule agonists of the androgen receptor (AR) signaling pathway (AID 743036; active = well fitted activation curve with a large enough effect in the signal ratio in the repeat runs, with a control signal flat, not every such curve was filed as active; the % refers to the signal ratio). The method, boiled down: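 AR-UAS-bla HEK293 cells, plated 4 h before dosing, were treated with compound for 16 h at 37C. beta-Lactamase reporter read after 2 h with LiveBLAzer B/G FRET substrate at room temperature.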
Assay [19] shares this target. Description: qHTS assay to identify small molecule agonists of the androgen receptor (AR) signaling pathway using the MDA cell line (AID 743040; also: nearly all actives have a fitted effect of over 20% in size). In short, it runs like this:
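MDA-kb2 breast carcinoma cells stably carrying an MMTV-driven luciferase reporter (AR- and GR-responsive) were seeded and held 5 h at 37C, 0% CO2, then exposed to compounds in DMSO for 16 h. Luminescence was read 30 min after ONE-Glo addition.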

The target is the same in assay [20]. Description: qHTS assay to identify small molecule antagonists of the androgen receptor (AR) signaling pathway using the MDA cell line (AID 743042; also: nearly all actives have a fitted effect of over 55% in size). In short, it runs like this: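 MDA-kb2 cells (human breast carcinoma, stably carrying an MMTV-luciferase reporter responsive to AR and GR) were plated at 3,000 cells/well and preincubated 5 hr at 37C, then given compound plus R1881 agonist for 16 h. ONE-Glo luminescence was read.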

Chain of Androgen receptor (Homo sapiens) (P10275 whole entry, looked up): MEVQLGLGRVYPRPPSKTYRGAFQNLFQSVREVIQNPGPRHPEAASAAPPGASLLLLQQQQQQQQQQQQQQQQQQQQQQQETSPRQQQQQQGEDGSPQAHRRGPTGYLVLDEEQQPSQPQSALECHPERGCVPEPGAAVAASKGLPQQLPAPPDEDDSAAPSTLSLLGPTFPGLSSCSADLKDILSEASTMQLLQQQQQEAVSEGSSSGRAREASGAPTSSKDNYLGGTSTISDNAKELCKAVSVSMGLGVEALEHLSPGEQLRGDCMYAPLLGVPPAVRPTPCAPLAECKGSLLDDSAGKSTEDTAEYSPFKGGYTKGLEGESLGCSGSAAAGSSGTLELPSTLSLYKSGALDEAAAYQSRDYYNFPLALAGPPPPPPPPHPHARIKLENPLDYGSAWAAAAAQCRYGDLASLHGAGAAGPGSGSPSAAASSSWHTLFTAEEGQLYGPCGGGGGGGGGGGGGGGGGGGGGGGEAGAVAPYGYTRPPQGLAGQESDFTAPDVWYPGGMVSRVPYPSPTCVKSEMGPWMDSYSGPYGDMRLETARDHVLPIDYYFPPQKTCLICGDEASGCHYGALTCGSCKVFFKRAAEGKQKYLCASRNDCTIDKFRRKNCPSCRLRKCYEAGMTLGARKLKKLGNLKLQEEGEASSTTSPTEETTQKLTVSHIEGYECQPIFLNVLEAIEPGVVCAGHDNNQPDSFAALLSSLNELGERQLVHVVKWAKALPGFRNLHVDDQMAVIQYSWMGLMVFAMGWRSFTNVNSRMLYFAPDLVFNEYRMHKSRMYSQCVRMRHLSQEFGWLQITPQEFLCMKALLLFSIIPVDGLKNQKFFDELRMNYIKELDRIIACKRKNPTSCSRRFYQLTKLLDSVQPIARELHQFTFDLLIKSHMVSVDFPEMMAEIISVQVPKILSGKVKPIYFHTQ
Chain of Glucocorticoid receptor (Homo sapiens) (P04150 whole entry, looked up): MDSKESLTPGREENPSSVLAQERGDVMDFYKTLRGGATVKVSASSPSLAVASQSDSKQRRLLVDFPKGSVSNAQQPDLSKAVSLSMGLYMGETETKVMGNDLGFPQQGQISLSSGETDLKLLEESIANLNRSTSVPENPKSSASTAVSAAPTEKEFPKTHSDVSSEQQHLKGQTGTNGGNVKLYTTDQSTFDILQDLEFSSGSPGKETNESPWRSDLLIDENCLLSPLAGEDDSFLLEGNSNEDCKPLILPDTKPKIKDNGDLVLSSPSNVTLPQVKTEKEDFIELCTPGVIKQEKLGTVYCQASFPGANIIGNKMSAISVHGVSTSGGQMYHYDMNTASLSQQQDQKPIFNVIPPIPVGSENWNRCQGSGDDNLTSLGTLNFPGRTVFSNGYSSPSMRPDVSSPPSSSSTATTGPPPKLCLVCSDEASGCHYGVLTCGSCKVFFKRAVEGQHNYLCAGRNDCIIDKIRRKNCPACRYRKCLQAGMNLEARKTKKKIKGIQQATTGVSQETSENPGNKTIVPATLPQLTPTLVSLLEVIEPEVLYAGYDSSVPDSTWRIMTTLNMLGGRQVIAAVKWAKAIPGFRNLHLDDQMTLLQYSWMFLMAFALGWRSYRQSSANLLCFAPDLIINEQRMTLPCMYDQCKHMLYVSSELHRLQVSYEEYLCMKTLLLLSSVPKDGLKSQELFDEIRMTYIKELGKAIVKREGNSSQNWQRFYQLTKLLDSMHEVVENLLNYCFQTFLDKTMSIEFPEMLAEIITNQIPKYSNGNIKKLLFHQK

For `O=C(O)c1ccc(O)cc1`, the Potency result in assay [1], in assay [2], in assay [3], in assay [4], in assay [5] and in assay [6] was “inactive” in each case. Besides, the Potency result in [7], in [8], in assay [9], in assay [10], in [11] and in assay [12] was “inactive” in each case. For the same compound, the Potency result in [13], in [14] and in [15] was “inactive” throughout.
On to `C=C[Si](OCCOC)(OCCOC)OCCOC`, for which the Potency result in assay [1], in [2], in assay [3], in [4], in [5] and in assay [6] was “inactive” in each case. Besides, the Potency result in [7], in [8], in assay [9], in assay [10], in [11] and in [14] was “inactive” in each case. Also, in [15], the Potency entry is “inactive”. For the same compound, the Potency in assay [12] is 43.3 µM (active); in [13], “inactive and 30.6 µM (active)”; in assay [16], “inactive and 30.6 µM (active)”.
Consider `Cc1cccc(Nc2ccccc2C(=O)O)c1C`, for which the Potency result in assay [1], in [2], in assay [3], in [4], in [5] and in [6] was “inactive” each time. Moreover, the Potency entry in assay [7], in assay [8], in assay [9], in assay [10], in assay [11] and in assay [12] was “inactive” throughout. The Potency result in [13], in assay [14] and in [15] was “inactive” throughout. Further, in assay [16], the Potency result is “inactive and 61.1 µM (active)”.
For the compound `c1ccc2c(c1)ccc1ncccc12`, the Potency entry in [1], in assay [2], in assay [3], in assay [4], in assay [5] and in assay [6] was “inactive” each time. Besides, the Potency entry in assay [7], in assay [8], in assay [9], in [10], in [11] and in assay [12] was “inactive” in each case. Also, the Potency entry in assay [13], in assay [16], in [14], in assay [17], in assay [19] and in assay [15] was “inactive” each time. Further, in [18], the result was inactive.
On to `CCCCCCCCCCC(CO)CCCCCCCC` (configuration not stated), for which the Potency result in [1], in assay [2], in [3], in assay [4], in assay [5] and in [6] was “inactive” each time. Besides, the Potency entry in assay [7], in assay [8], in assay [9], in assay [10], in assay [11] and in [12] was “inactive” in each case. Besides, the Potency entry in [13], in assay [16], in assay [14] and in assay [15] was “inactive” each time.
As for `CCO[Si](CCCNC(N)=O)(OCC)OCC`, the Potency entry in [1], in assay [2], in assay [3], in [4], in assay [5] and in [6] was “inactive” throughout. Further, the Potency entry in assay [7], in assay [8], in [9], in assay [10], in [11] and in assay [12] was “inactive” throughout. For the same compound, the Potency result in assay [13], in [16], in assay [14] and in assay [15] was “inactive” in each case.
Turning to `CC1(C)C(C=C(Cl)Cl)C1C(=O)OCc1cccc(Oc2ccccc2)c1` (configuration not stated), the Potency result in assay [1], in assay [2], in assay [3], in [4], in [5] and in assay [6] was “inactive” each time. For the same compound, the Potency result in assay [7], in assay [8], in assay [9], in assay [10], in [11] and in [12] was “inactive” each time. In addition, the Potency result in assay [13], in [14], in [17], in assay [19], in assay [15] and in [20] was “inactive” in each case. Moreover, the compound was called inactive in assay [18].
